Values joined by “and” are separate entries in the source; they are usually repeats but may differ in a detail not shown here. Identical values can stand only once. The campaign covered roughly 16,000 compounds. About 4,000 (25%) were called active. Not shown: some 26% with an inconclusive outcome. Calls follow the shape of the dose curve; as a rule, active = well fitted curve in the direction sought with a large enough effect; inconclusive = small, poorly fitted or top-dose-only effect, or effect the other way; inactive = no such curve, though single readings can be large or run the other way. The list is a sample of the results. More than one record can exist for a structure, and the calls need not agree.
These molecules were tested against Cytochrome P450 2C9 (Homo sapiens) (UniProt P11712) (assay: Cytochrome panel assay with activity outcomes). Settings: recombinant CYP, pro-luciferin dealkylation, luminescence, p450-cyp2c9; series mostly up to 57.1 µM.
Chain of Cytochrome P450 2C9 (Homo sapiens) (P11712 whole entry, looked up): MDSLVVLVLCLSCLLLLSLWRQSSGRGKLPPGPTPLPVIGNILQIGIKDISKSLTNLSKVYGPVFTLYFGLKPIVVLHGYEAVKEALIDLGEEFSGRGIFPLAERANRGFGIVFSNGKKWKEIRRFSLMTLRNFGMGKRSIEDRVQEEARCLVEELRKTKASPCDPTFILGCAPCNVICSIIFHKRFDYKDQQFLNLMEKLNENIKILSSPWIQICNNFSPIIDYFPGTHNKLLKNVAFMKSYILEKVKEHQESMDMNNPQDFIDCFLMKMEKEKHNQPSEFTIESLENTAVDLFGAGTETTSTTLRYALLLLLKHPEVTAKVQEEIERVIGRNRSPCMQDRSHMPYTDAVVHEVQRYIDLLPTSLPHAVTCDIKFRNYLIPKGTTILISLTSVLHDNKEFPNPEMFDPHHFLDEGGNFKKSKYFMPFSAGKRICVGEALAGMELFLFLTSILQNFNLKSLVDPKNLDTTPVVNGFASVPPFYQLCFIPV
In the case of CCC(=O)Nc1ccc(N2CCN(CC)CC2)c(Cl)c1, the activity, negative = inhibition is reported as “inactive”.
With C[C@@]12CC[C@H]3[C@@H](CC=C4C[C@H](OS(=O)(=O)O)CC[C@]43C)[C@H]1CCC2=O the activity, negative = inhibition was “inactive”.
For CCCCc1nc2ccccc2c(=O)n1-c1ccccc1[N+](=O)[O-], the AC50 was 11.2 µM (active).
In the case of CCOC(=O)N1CCC(NC(=O)CCc2nc(C3=CCN(C)CC3)no2)CC1, the activity, negative = inhibition is reported as “inactive”.
With COc1ccccc1N1CCNCC1 the activity, negative = inhibition was “inactive”.
For C[C@@H](C(=O)OC1C[C@H]2CC[C@@H](C1)N2C)c1ccc(Br)cc1 (some centres not stated), the activity, negative = inhibition was “inactive”.
For CC[C@@H]1CN2CCc3cc(OC)c(OC)cc3[C@H]2C[C@@H]1C[C@H]1NCCc2cc(OC)c(OC)cc21, the activity, negative = inhibition was 17.8% [at 25.6 µM] (inactive).
For N[C@H](Cc1ccc2oc3cc(=O)c4ccccc4c-3nc2c1)C(=O)O, the activity, negative = inhibition was -13.7% [at 11.4 µM] (inactive).
CC[N+](C)(C)c1cccc(O)c1 was tested, and the activity, negative = inhibition was “inactive”.
In the case of COc1ccccc1CN1CC[C@@]2(CCCN(C(=O)Oc3ccccc3)C2)C1, the activity, negative = inhibition is reported as “inactive”.
CC1=C(C)[N+](=O)C2(O)CCCCC2(C)N1[O-] (configuration not stated) was tested, and the activity, negative = inhibition was “inactive”.
With O=c1[nH]c(=O)n(CCC2=CCCCC2)c(O)c1C=Nc1cccc(F)c1 the activity, negative = inhibition was “inactive”.
For COc1ccc2c(c1OC)CN1CCc3cc4c(cc3[C@H]1C2)OCO4, the activity, negative = inhibition was “inactive”.
In the case of O=C1C[C@@H](c2ccc(O)cc2)Oc2cc(O)cc(O)c21, the activity, negative = inhibition is reported as -29% [at 25.6 µM] (inactive).
In the case of C[C@H](c1ccccc1)N1CCN([C@@H](C)c2ccccc2)CC1, the activity, negative = inhibition is reported as 5.45% [at 11.4 µM] (inactive).
In the case of c1csc(CN2CCC3(CCNCC3)CC2)n1, the activity, negative = inhibition is reported as “inactive”.
With O=C1NC(=O)N(CCNc2ncc(C(F)(F)F)cc2Cl)C(=O)C1/C=N/OCc1c(F)cccc1Cl (configuration not stated) the AC50 was 0.794 µM (active).
NCCSC(c1ccccc1)c1ccccc1 was tested, and the AC50 was 1 µM (active).
With O=c1cccc2n1CC1CNC[C@H]2C1 the activity, negative = inhibition was “inactive”.
For CC(=O)O[C@H]1CC[C@@]2(C)[C@@H](CC[C@H]3[C@H]2CC(=O)[C@@]2(C)[C@@H]3C[C@H]3CC(C)=CC(=O)[C@H]32)C1, the activity, negative = inhibition was -10.2% [at 11.4 µM] (inactive).
For C[N+](C)(C)CC#CCN1CCCC1=O, the activity, negative = inhibition was “inactive”.
With O=C(c1ccccc1)[C@H]1[C@H](c2ccccc2[N+](=O)[O-])N1C1CCCCC1 (some centres not stated) the activity, negative = inhibition was -9.93% [at 11.4 µM] (inactive).
With Oc1ccc(CCNCc2cc3c(cc2Br)OCO3)cc1 the activity, negative = inhibition was -10.6% [at 11.4 µM] (inactive).
In the case of CCc1ccccc1NC(=S)NC1CC2CCC(C1)N2Cc1ccco1 (configuration not stated), the activity, negative = inhibition is reported as “inactive”.
For C[C@H](N)c1cccc(Cl)c1Cl, the activity, negative = inhibition was “inactive”.
In the case of CCCN1CCC[C@@H]2Cc3[nH]ncc3C[C@H]21, the activity, negative = inhibition is reported as “inactive”.
With C=C(C)c1ccccc1 (tested in a mixture with another compound) the activity, negative = inhibition was -0.349% [at 11.4 µM] (inactive).
For CCOCCN1CCC(OC(C)=O)C(C)C1 (configuration not stated), the activity, negative = inhibition was “inactive”.
In the case of Cc1nnc2ccc(-c3cccc(C(F)(F)F)c3)nn12, the activity, negative = inhibition is reported as “inactive”.
In the case of Cc1cc(C(C)(C)C)cc(C)c1CC1=NCCN1, the activity, negative = inhibition is reported as “inactive”.
For O=P(Nc1ccccc1)(Nc1ccccc1)Oc1cccc(Cl)c1, the AC50 was 12.6 µM (active).
O=C1C=C2C=C[C@H]3C[C@@]2(O1)[C@H]1CCCCN31 was tested, and the activity, negative = inhibition was “inactive”.
In the case of NC(N)=NS(=O)(=O)c1ccc(N)cc1, the activity, negative = inhibition is reported as “inactive”.
With CO[C@H]1C=C2CCN(C)[C@@H]2[C@@H]2c3cc4c(cc3C(=O)O[C@H]21)OCO4 the activity, negative = inhibition was “inactive”.
CC(C)Oc1cc(-n2c(=S)[nH]c3ccccc3c2=O)c(Cl)cc1Cl was tested, and the AC50 was 2.24 µM (active).
O=C(COc1ccc2ccccc2c1)N1CCN(CC2CC3C=CC2C3)CC1 (configuration not stated) was tested, and the AC50 was 17.8 µM (active).
With O=c1[nH]c(=O)n([C@H]2C[C@H](O)[C@H](CO)O2)cc1/C=C\Br the activity, negative = inhibition was “inactive”.
C[C@H]1CC[C@]2(OC1)O[C@@H]1C[C@@H]3[C@@H]4CC[C@H]5C[C@@H](O)CC[C@]5(C)[C@@H]4CC(=O)[C@@]3(C)[C@H]1[C@@H]2C was tested, and the activity, negative = inhibition was “inactive”.
For C[N+]1(C)[C@@H]2CC[C@H]1CC(OC(=O)c1c[nH]c3ccccc13)C2 (some centres not stated), the activity, negative = inhibition was “inactive”.
Cc1ccc(N(C)C(=O)Oc2cccc3ccc(C)nc23)cc1 was tested, and the AC50 was 11.2 µM (active).
With CNCCc1cnc[nH]1 the activity, negative = inhibition was “inactive”.
With CCn1cnc2c(Nc3cccc(Cl)c3)nc(N[C@@H]3CCCC[C@H]3N)nc21 the activity, negative = inhibition was “inactive”.
CN1C2CCC1CC(OC(=O)c1ccc(Cl)cc1)C2 (configuration not stated) was tested, and the activity, negative = inhibition was “inactive”.
With COc1ccc(Cc2nccc3cc(OC)c(OC)cc23)cc1OC the activity, negative = inhibition was “inactive”.
For COCCCN1CCN(c2nnc3n2-c2sc(Br)cc2C(c2ccccc2Cl)=NC3)CC1, the AC50 was 12.6 µM (active).
For Cc1ccccc1-n1c(O)c(C=Nc2ccc(N(C)C)cc2)c(=O)[nH]c1=O, the activity, negative = inhibition was “inactive”.
CCCN1CCC[C@H](c2cccc(C#N)c2)C1 was tested, and the activity, negative = inhibition was “inactive”.
For Cc1cc(OCc2ccc([N+](=O)[O-])cc2)c2c3c(c(=O)oc2c1)CCCC3, the AC50 was 0.141 µM (active).
For COC(=O)C1(C)C=C2C(=C(C)C(=O)C2C)CN1 (configuration not stated), the activity, negative = inhibition was “inactive”.
For Clc1ccc(C(c2ccc(Cl)cc2)n2cc[n+](C[C@@H](OCc3ccc(Cl)cc3Cl)c3ccc(Cl)cc3Cl)c2)cc1, the AC50 was 31.6 µM (active).
For CCN(CCCl)Cc1ccccc1Br, the activity, negative = inhibition was “inactive”.
CCCN1CCc2cccc3c2[C@@H]1Cc1ccc(O)c(O)c1-3 was tested, and the activity, negative = inhibition was “inactive”.
With CCCc1nc2ccccc2c(=O)n1-c1ccc(OC)cc1 the AC50 was 25.1 µM (active).
In the case of CNCCc1c[nH]c2ccc(O)cc12, the activity, negative = inhibition is reported as “inactive”.
C=C1C/C(=C\C)C(=O)O[C@@H]2CCN3CC=C(COC(=O)[C@@]1(C)O)[C@H]23 was tested, and the activity, negative = inhibition was “inactive”.
With Cc1ccc(C(=O)C2C(=O)c3ccccc3C2=O)cc1 the AC50 was 2.24 µM (active).
COc1ccc(C[C@@H](N)c2ccc(OC)cc2)cc1 was tested, and the activity, negative = inhibition was -15.8% [at 11.4 µM] (inactive).
With CN(C)CCC=C1c2ccccc2CCc2ccccc21 the activity, negative = inhibition was “inactive”.
In the case of C[Se]C[C@@H](N)C(=O)O, the activity, negative = inhibition is reported as “inactive”.
Cc1ccccc1-c1nc(CS(=O)CC(=O)N2CCC3(CC2)OCCO3)c(C)o1 (configuration not stated) was tested, and the AC50 was 5.01 µM (active).
For COc1ccc(C2SCC(=O)Nc3c2c(C)nn3-c2ccccc2)cc1OC (configuration not stated), the AC50 was 10 µM (active).
NCCc1ccc(S(=O)(=O)O)cc1[N+](=O)[O-] was tested, and the activity, negative = inhibition was 8.12% [at 11.4 µM] (inactive).
N[C@@H](CP(=O)(O)O)C(=O)O was tested, and the activity, negative = inhibition was 6.98% [at 11.4 µM] (inactive).
COc1cc2c(c(OC)c1OC)-c1ccc(O)c(=O)cc1[C@H](N)CC2 was tested, and the activity, negative = inhibition was -1.6% [at 25.6 µM] (inactive).
For N[C@H](CP(=O)(O)O)C(=O)O, the activity, negative = inhibition was “inactive”.
For C[C@@H]1[C@@H](C)N1C[C@H](O)Cn1ccnc1[N+](=O)[O-] (some centres not stated), the activity, negative = inhibition was 21.8% [at 11.4 µM] (inactive).
For C=C(CC1(C(C)NP(=O)(c2ccccc2)c2ccccc2)CC1)c1ccccc1 (configuration not stated), the AC50 was 7.94 µM (active).
For CS(=O)(=O)N1CCC2(CC1)CN(Cc1ccncc1)C2, the AC50 was 39.8 µM (active).
COC1=C(C)C(=O)c2c(c(COC(N)=O)c3n2C[C@@H]2[C@@H]3N2C)C1=O (some centres not stated) was tested, and the activity, negative = inhibition was -23.6% [at 11.4 µM] (inactive).
For O=C(O)Cc1cnc[nH]1, the activity, negative = inhibition was “inactive”.
With C#CCN[C@@H](C)Cc1ccccc1 the activity, negative = inhibition was “inactive”.
For CS(=O)c1ccc(-c2nc(-c3ccc(F)cc3)c(-c3ccncc3)[nH]2)cc1 (configuration not stated), the AC50 was “inactive and 2 µM (active)”.
In the case of O[Si@](CCCN1CCCCC1)(c1ccc(F)cc1)C1CCCCC1, the activity, negative = inhibition is reported as “inactive”.
In the case of O=C(Oc1ccccc1)N1CCC2(CCN(Cc3ccncc3)CC2)CC1, the AC50 is reported as 3.98 µM (active).
With NCCCNCCSP(=O)(O)O the activity, negative = inhibition was “inactive”.
With CCCN1CCO[C@@H]2c3cc(O)ccc3OC[C@H]21 the activity, negative = inhibition was “inactive”.
In the case of CCOC(=O)[C@@H]1[C@@H]2c3ccccc3-c3ccccc3[C@H]2C[C@H]1O, the activity, negative = inhibition is reported as 29.6% [at 11.4 µM] (inactive).
O=c1cc(-c2ccc(O)c(O)c2)oc2cc(O)cc(O)c12 was tested, and the activity, negative = inhibition was “inactive”.
In the case of N=C(N)SCc1ccc(Cl)c2ccccc12 (tested in a mixture with another compound), the AC50 is reported as 3.98 µM (active) and the activity, negative = inhibition is reported as 9.59% [at 11.4 µM] (inactive).
With Cc1c2cc[n+](CCN3CCCCC3)cc2c(C)c2c1[nH]c1ccc(O)cc12 the activity, negative = inhibition was 17.8% [at 11.4 µM] (inactive).
In the case of c1ccc(C[C@@H](c2ccccc2)N2CCCCC2)cc1, the activity, negative = inhibition is reported as “inactive”.
For c1cc(CN2CC3(CCNCC3)C2)ccn1, the activity, negative = inhibition was “inactive”.
For CC(C)CN1CC2(CCN(C(=O)Oc3ccccc3)CC2)C1, the activity, negative = inhibition was “inactive”.
For CN1CC[C@@]2(CCCN(C(=O)c3csnn3)C2)C1, the activity, negative = inhibition was “inactive”.
With O=C(Cc1ccc(Cl)c(Cl)c1)N1CCCC[C@H]1CN1CCCC1 the activity, negative = inhibition was “inactive”.
For Cc1nccc2c1[nH]c1ccccc12, the activity, negative = inhibition was “inactive”.
COc1cc2c(cc1OC)[C@@H]1C(=O)c3ccc4c(c3O[C@@H]1CO2)C=CC(C)(C)O4 was tested, and the activity, negative = inhibition was “inactive”.
In the case of C[N+]12CCC(CC1)[C@@H](OC(=O)C(O)(c1ccccc1)c1ccccc1)C2, the activity, negative = inhibition is reported as “inactive”.
CN(C)Cc1c[nH]c2ccccc12 was tested, and the activity, negative = inhibition was 8.53% [at 25.6 µM] (inactive).
CCCN(CCC)[C@@H]1CCc2cccc(O)c2C1 was tested, and the activity, negative = inhibition was “inactive”.
With COC(=O)c1cc2c(cn1)[nH]c1ccccc12 the activity, negative = inhibition was “inactive”.
For CN1CC[C@@]23c4ccccc4N[C@H]1[C@]21CCN(C)[C@@H]3Nc2ccccc21, the activity, negative = inhibition was “inactive”.
In the case of CNCCCc1ccccc1, the activity, negative = inhibition is reported as “inactive”.
CN1[C@H]2CC(=O)C[C@@H]1[C@@H](O)C2 was tested, and the activity, negative = inhibition was “inactive”.
In the case of OC(c1ccccc1)(c1ccccc1)C1CCCN1 (configuration not stated), the activity, negative = inhibition is reported as “inactive”.
Clc1cc(I)cc(Cl)c1NC1=NCCN1 was tested, and the activity, negative = inhibition was “inactive”.

Source: PubChem BioAssay AID1851 (National Center for Advancing Translational Sciences (NCATS), 2009)
% is scaled to controls: 0 for no effect and ±100 for the full control effect.
